# Values joined by “and” are separate entries in the source; they are usually repeats but may differ in a detail not shown here. Equal entries are not always repeated. Over roughly 2,900 compounds, “IRF Lucia reporter activity, fold change vs agonist alone” has its median near 0.9; the highest 2% begin near 2.8. Shown is part of a subset that was picked to be rich in the highest values.
# Columns and labels:
# RAW-Dual [1] = test: IRF Lucia reporter activity, fold change vs agonist alone; cytotoxicity flag (confluency mask): not cytotoxic; higher = enhanced IRF activity
# Procedure, shortened: (§1)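 Reporter activity is given as fold change relative to agonist-alone wells. To measure it, 50 nL of library stock was pin-tooled onto RAW-Dual macrophages (50,000 cells/well, DMEM, 384-well plates), a PRR agonist followed 1 h later, and cells stayed at 37 °C, 5% CO2. Twenty hours on, supernatant was assayed for IRF (QuantiLuc luminescence) and NF-κB (QuantiBlue, 620 nm absorbance), and wells under 70% of agonist-control IncuCyte confluency in both mask sets were marked cytotoxic.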
# RAW-Dual [2] = test: IRF Lucia reporter activity, fold change vs agonist alone; higher = enhanced IRF activity; settings: agonist: MPLA (TLR4) […]
# Procedure, shortened: as §1
# RAW-Dual [3] = test: IRF Lucia reporter activity, fold change vs agonist alone; cytotoxicity flag (confluency mask): cytotoxic (confluency <70% of control); higher = enhanced IRF activity
# Procedure, shortened: as §1
# [4] = agonist: 3'3'-cGAMP (STING) 10 ug/mL
# [5] = library stock concentration (final ~1000-fold dilution): 10 mM, cytotoxicity flag (confluency mask): not cytotoxic
# [6] = library stock concentration (final ~1000-fold dilution): 10 mM water, cytotoxicity flag (confluency mask): not cytotoxic
# [7] = library stock concentration (final ~1000-fold dilution): 10 mM, cytotoxicity flag (confluency mask): cytotoxic (confluency <70% of control)
structure (smiles),measurement,setting,value
CC(C)N(CCC(c1ccccc1)c1cc(CO)ccc1O)C(C)C (configuration not stated) (library stock concentration (final ~1000-fold dilution): 10 mM),IRF Lucia reporter activity,RAW-Dual [1]; [4],0.857
same,IRF Lucia reporter activity,RAW-Dual [1]; agonist: LPS (TLR4) 0.1 ug/mL,0.982
CC(C)N(CCC(c1ccccc1)c1cc(CO)ccc1O)C(C)C (configuration not stated),IRF Lucia reporter activity,RAW-Dual [2]; [5],0.986
CCCC1CC(C(=O)NC(C(C)Cl)C2OC(SC)C(OP(=O)(O)O)C(O)C2O)N(C)C1 (configuration not stated) (library stock concentration (final ~1000-fold dilution): 10 mM water),IRF Lucia reporter activity,RAW-Dual [1]; [4],1.23
same,IRF Lucia reporter activity,RAW-Dual [1]; agonist: LPS (TLR4) 0.1 ug/mL,0.95
CCCC1CC(C(=O)NC(C(C)Cl)C2OC(SC)C(OP(=O)(O)O)C(O)C2O)N(C)C1 (configuration not stated),IRF Lucia reporter activity,RAW-Dual [2]; [6],1.42
CCOC(=O)C1=C(COCCN)NC(C)=C(C(=O)OC)C1c1ccccc1Cl.O=S(=O)(O)c1ccccc1 (configuration not stated) (library stock concentration (final ~1000-fold dilution): 10 mM),IRF Lucia reporter activity,RAW-Dual [3]; [4],1.02
same,IRF Lucia reporter activity,RAW-Dual [3]; agonist: LPS (TLR4) 0.1 ug/mL,3.19
CCOC(=O)C1=C(C)NC(C)=C(C(=O)OC)C1c1cccc(Cl)c1Cl (configuration not stated) (library stock concentration (final ~1000-fold dilution): 10 mM),IRF Lucia reporter activity,RAW-Dual [1]; [4],1.31
same,IRF Lucia reporter activity,RAW-Dual [1]; agonist: LPS (TLR4) 0.1 ug/mL,1.17
CCOC(=O)C1=C(C)NC(C)=C(C(=O)OC)C1c1cccc(Cl)c1Cl (configuration not stated),IRF Lucia reporter activity,RAW-Dual [2]; [5],1.08
COC(=O)C1=C(C)NC(C)=C(C(=O)OCC(C)C)C1c1ccccc1[N+](=O)[O-] (configuration not stated),IRF Lucia reporter activity,RAW-Dual [2]; [5],0.508
CCOC(=O)C1=C(COCCN)NC(C)=C(C(=O)OC)C1c1ccccc1Cl (configuration not stated) (library stock concentration (final ~1000-fold dilution): 10 mM),IRF Lucia reporter activity,RAW-Dual [3]; [4],0.715 and 0.401
same,IRF Lucia reporter activity,RAW-Dual [3]; agonist: LPS (TLR4) 0.1 ug/mL,2.55 and 2.72
CCCC(=O)OCOC(=O)C1=C(C)NC(C)=C(C(=O)OC)C1c1cccc(Cl)c1Cl (configuration not stated) (library stock concentration (final ~1000-fold dilution): 10 mM),IRF Lucia reporter activity,RAW-Dual [1]; [4],1.02
same,IRF Lucia reporter activity,RAW-Dual [1]; agonist: LPS (TLR4) 0.1 ug/mL,0.873
COC(=O)C1=C(C)NC(C)=C(C(=O)OC)C1c1ccccc1[N+](=O)[O-] (library stock concentration (final ~1000-fold dilution): 10 mM),IRF Lucia reporter activity,RAW-Dual [1]; [4],0.606
same,IRF Lucia reporter activity,RAW-Dual [1]; agonist: LPS (TLR4) 0.1 ug/mL,0.554
CCOC(=O)C1=C(COCCN)NC(C)=C(C(=O)OC)C1c1ccccc1Cl.O=S(=O)(O)c1ccccc1 (configuration not stated),IRF Lucia reporter activity,RAW-Dual [2]; [7],3.36
COC(=O)C1=C(C)NC(C)=C(C(=O)OC)C1c1ccccc1[N+](=O)[O-],IRF Lucia reporter activity,RAW-Dual [2]; [5],0.406
CCCC(=O)OCOC(=O)C1=C(C)NC(C)=C(C(=O)OC)C1c1cccc(Cl)c1Cl (configuration not stated),IRF Lucia reporter activity,RAW-Dual [2]; [5],0.992
COC(=O)C1=C(C)NC(C)=C(C(=O)OCC(C)C)C1c1ccccc1[N+](=O)[O-] (configuration not stated) (library stock concentration (final ~1000-fold dilution): 10 mM),IRF Lucia reporter activity,RAW-Dual [1]; [4],0.585
same,IRF Lucia reporter activity,RAW-Dual [1]; agonist: LPS (TLR4) 0.1 ug/mL,0.872
Cc1cccc(Nc2nc(NC3CCCCC3N)ncc2C(N)=O)c1.Cl.Cl (configuration not stated) (library stock concentration (final ~1000-fold dilution): 10 mM),IRF Lucia reporter activity,RAW-Dual [3]; [4],0.0182
same,IRF Lucia reporter activity,RAW-Dual [3]; agonist: LPS (TLR4) 0.1 ug/mL,0.0241
CS(=O)(=O)O.Cc1ccc(N(CC2=NCCN2)c2cccc(O)c2)cc1,IRF Lucia reporter activity,RAW-Dual [2]; [5],0.907
CS(=O)(=O)O.Cc1ccc(N(CC2=NCCN2)c2cccc(O)c2)cc1 (library stock concentration (final ~1000-fold dilution): 10 mM),IRF Lucia reporter activity,RAW-Dual [1]; [4],0.803
same,IRF Lucia reporter activity,RAW-Dual [1]; agonist: LPS (TLR4) 0.1 ug/mL,0.89
C[N+](C)(C)NCCC(=O)O (library stock concentration (final ~1000-fold dilution): 10 mM water),IRF Lucia reporter activity,RAW-Dual [1]; [4],1.05
same,IRF Lucia reporter activity,RAW-Dual [1]; agonist: LPS (TLR4) 0.1 ug/mL,0.979
C[N+](C)(C)NCCC(=O)O,IRF Lucia reporter activity,RAW-Dual [2]; [6],1.25
C[C@@H]1O[C@@H](O[C@H]2C(=O)c3c(O)cc(O)cc3O[C@@H]2c2ccc(O)cc2)[C@H](O)[C@H](O)[C@H]1O (library stock concentration (final ~1000-fold dilution): 10 mM),IRF Lucia reporter activity,RAW-Dual [1]; [4],0.228
same,IRF Lucia reporter activity,RAW-Dual [1]; agonist: LPS (TLR4) 0.1 ug/mL,1.17
COc1nc2ccc(Br)cc2cc1C(c1ccccc1)C(O)(CCN(C)C)c1cccc2ccccc12.O=C(O)/C=C/C(=O)O (configuration not stated),IRF Lucia reporter activity,RAW-Dual [2]; [5],0.751
COc1nc2ccc(Br)cc2cc1C(c1ccccc1)C(O)(CCN(C)C)c1cccc2ccccc12.O=C(O)/C=C/C(=O)O (configuration not stated) (library stock concentration (final ~1000-fold dilution): 10 mM),IRF Lucia reporter activity,RAW-Dual [1]; [4],0.888
same,IRF Lucia reporter activity,RAW-Dual [1]; agonist: LPS (TLR4) 0.1 ug/mL,0.812
Cc1cc(Nc2ccc(NC(=O)c3ccc(Nc4ccnc5ccccc45)cc3)cc2)nc(N)n1,IRF Lucia reporter activity,RAW-Dual [2]; [5],3.15
CNCc1ccc(C)c(NC(=O)c2ccc(Nc3nc(-c4ccccc4)c4ccccc4n3)cc2)c1,IRF Lucia reporter activity,RAW-Dual [2]; [5],1.01
CNCc1ccc(C)c(NC(=O)c2ccc(Nc3nc(-c4ccccc4)c4ccccc4n3)cc2)c1 (library stock concentration (final ~1000-fold dilution): 10 mM),IRF Lucia reporter activity,RAW-Dual [1]; [4],0.995
same,IRF Lucia reporter activity,RAW-Dual [1]; agonist: LPS (TLR4) 0.1 ug/mL,1.04
Cc1cc(Nc2ccc(NC(=O)c3ccc(Nc4ccnc5ccccc45)cc3)cc2)nc(N)n1 (library stock concentration (final ~1000-fold dilution): 10 mM),IRF Lucia reporter activity,RAW-Dual [1]; [4],1.65
same,IRF Lucia reporter activity,RAW-Dual [1]; agonist: LPS (TLR4) 0.1 ug/mL,2.84
CC(=O)Nc1ccc(C(=O)Nc2ccccc2N)cc1 (library stock concentration (final ~1000-fold dilution): 10 mM),IRF Lucia reporter activity,RAW-Dual [1]; [4],0.557
same,IRF Lucia reporter activity,RAW-Dual [1]; agonist: LPS (TLR4) 0.1 ug/mL,0.424
CC(=O)Nc1ccc(C(=O)Nc2ccccc2N)cc1,IRF Lucia reporter activity,RAW-Dual [2]; [5],0.418
CCN(CC)CCCC(C)Nc1c2ccc(Cl)cc2nc2ccc(OC)cc12.Cl.Cl (configuration not stated),IRF Lucia reporter activity,RAW-Dual [2]; [7],0.84
CCN(CC)CCCC(C)Nc1c2ccc(Cl)cc2nc2ccc(OC)cc12.Cl.Cl (configuration not stated) (library stock concentration (final ~1000-fold dilution): 10 mM),IRF Lucia reporter activity,RAW-Dual [3]; [4],0.643
same,IRF Lucia reporter activity,RAW-Dual [3]; agonist: LPS (TLR4) 0.1 ug/mL,0.0599
C/C(O)=C(\C#N)C(=O)Nc1ccc(C(F)(F)F)cc1 (library stock concentration (final ~1000-fold dilution): 10 mM),IRF Lucia reporter activity,RAW-Dual [1]; [4],1.69
same,IRF Lucia reporter activity,RAW-Dual [1]; agonist: LPS (TLR4) 0.1 ug/mL,3.04
CC(=O)Oc1cc(C(F)(F)F)ccc1C(=O)O,IRF Lucia reporter activity,RAW-Dual [2]; [5],1.04
C/C(O)=C(\C#N)C(=O)Nc1ccc(C(F)(F)F)cc1,IRF Lucia reporter activity,RAW-Dual [2]; [5],1.97
Cc1oncc1C(=O)Nc1ccc(C(F)(F)F)cc1 (library stock concentration (final ~1000-fold dilution): 10 mM),IRF Lucia reporter activity,RAW-Dual [1]; [4],1.08
same,IRF Lucia reporter activity,RAW-Dual [1]; agonist: LPS (TLR4) 0.1 ug/mL,1.39
Cc1oncc1C(=O)Nc1ccc(C(F)(F)F)cc1,IRF Lucia reporter activity,RAW-Dual [2]; [5],1.62
CC(=O)Oc1cc(C(F)(F)F)ccc1C(=O)O (library stock concentration (final ~1000-fold dilution): 10 mM),IRF Lucia reporter activity,RAW-Dual [1]; [4],1.03
same,IRF Lucia reporter activity,RAW-Dual [1]; agonist: LPS (TLR4) 0.1 ug/mL,0.337

# Source: the supplement of paper PMC10037445
